Bioassay records from PubChem BioAssay.
Only some compounds are listed: those with a hit (about 1.8% of all), similar ones and a draw of the others.
ARNT TACC3 PPI = disruptors of ARNT/TACC3 protein interaction, primary screen, biochemical, AlphaScreen, single concentration; hit rate 0.66% among 390,000; AlphaScreen His-ARNT PAS-B/GST-TACC3 binding, luminescence; TACC3 fragment carries E629A point mutation; Transforming acidic coiled-coil-containing protein 3 (Homo sapiens), Q9Y6A5; AID 623870, 2012; inhibition, % at 9.99 µM;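 active means mean inhibition of replicates at least 50% and at least half of replicates each reaching 50%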;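 further: 0% = complete ARNT plus TACC3 wells and 100% = ARNT alone without TACC3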
hiPSC survival = enhancers of single-cell hiPSC survival, primary screen, ATPlite luminescence; 100% = ROCK inhibitor wells, 0% = DMSO; survival enhancement, % at 20 µM; hit rate 0.044% among 360,000; AID 602274, 2012; in the data active means survival enhancement above about 18%;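 further: cells exposed to compounds for 16 hours before the ATP read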
GSIS activator = GLuc luminescence reporter in INS-1E cells, primary screen for activators of glucose-dependent secretion of insulin; INS-1E GLuc reporter insulin secretion, 2-3 h; activation, % at 16.6 µM; hit rate 0.61% among 370,000;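 active means lowest replicate activation of at least 40%, so every replicate reaches that level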;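 further: 0% = median of neutral control wells and 100% = median of IBMX positive control wells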
ABCB6 inh MLPCN = ABCB6 transporter inhibitors, primary screen, K562-ABCB6 cells, flow cytometry, MLPCN library. hit rate 0.19% among 360,000. fluorescence ratio to DMSO, % at 10 µM. AID 602162, 2011. ATP-binding cassette sub-family B member 6 (Homo sapiens), Q9NP58. K562-ABCB6 porphyrin accumulation, 1 h; active compounds read low;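 active means fluorescence ratio to DMSO below 75%, the collection mean minus 3 SD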;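 further: signal is porphyrin accumulated inside mitochondria; 100% equals median channel fluorescence of DMSO control wells; lower ratio means ABCB6 inhibition with less porphyrin fluorescence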
NRP1-CendR mod = modulators of CendR peptide binding to NRP-1, primary screen, biochemical, fluorescence polarization, uHTS; Neuropilin-1 (Homo sapiens), O14786; hit rate 0.85% among 360,000; inhibition, % at 25 µM; FAM-RPARPAR peptide binding to NRP-1;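 active means inhibition or corrected inhibition above about 18%, plus a signal ratio from 0.5 to 1.5, limit read from the data, passing the limit was not always enough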
The depositor's hits bear a star; · = no result given.

SMILES	ARNT TACC3 PPI	hiPSC survival	GSIS activator	ABCB6 inh MLPCN	NRP1-CendR mod
CCCNC(=O)N1CC2(C1)CN(C(=O)CC1CC1)[C@@H](CO)c1[nH]c3cc(OC)ccc3c12	·	·	2	·	·
COc1cc2ccc(C(C)=O)cc2cc1OC	·	-2	48*	97	-2
COc1cccc(/C=N/NC(=O)c2ccc([N+](=O)[O-])cc2Cl)c1O	59*	-2	2	97	0
COc1ccc(C(=O)/C(C#N)=N/Nc2ccccc2[N+](=O)[O-])cc1	-16	4	62*	98	-2
C[C@@H]1CN([C@@H](C)CO)C(=O)c2cc(NC(=O)Nc3ccc(C(F)(F)F)cc3)ccc2O[C@@H](C)CCCCO[C@@H]1CN(C)Cc1ccc2c(c1)OCO2	30	·	-22	·	·
CCCCOc1ccc(C(=O)OCC(=O)Nc2cc(C)on2)cc1	-1	-1	2	111	7
Cc1ccc(/C=C2\SC(=S)N(CCCC(=O)Nc3nccs3)C2=O)cc1	1	0	·	101	-2
CSCCC(NS(=O)(=O)c1ccccc1F)C(=O)N1CCCCCCC1 (stereo not given)	3	0	2	104	27*
CCCCCC(C)NC(=S)NC(=O)c1cc(S(=O)(=O)N2CCOCC2)ccc1C (stereo not given)	-4	-3	-10	84	26*
c1ccc(CNCCN2CCNCC2)nc1	66*	0	·	101	0
O=C(/C=C/C=C/c1ccc2c(c1)OCO2)N1CCCCC1	5	-3	-2	96	-1
O=C(NCCCn1ccnc1)C(=O)NCC1OCCN1S(=O)(=O)c1ccc2c(c1)OCCO2 (stereo not given)	64*	1	-12	99	5
CC(=O)N1CCC(=NNc2ncc(C(F)(F)F)cc2Cl)CC1	48*	0	0	97	4
O=C(CSc1ccc2nnc(-c3ccccn3)n2n1)Nc1ccccc1C(F)(F)F	52*	1	38	95	3
CN1CCN(c2nc(-c3ccccc3)ncc2S(C)(=O)=O)CC1	-2	0	41	97	17*
COc1ccc2c3c([nH]c2c1)[C@H](CO)N(C(=O)c1ccc(F)cc1)CC31CCN(C(=O)CC2CC2)CC1	·	·	13	·	·
O=C(Nc1ccc(NC(=O)c2cccs2)cc1)c1ccc(Br)o1	1	0	45*	104	-10
O=C(NN1C(=O)C2C3C=CC(O3)C2C1=O)c1cccc(O)c1 (stereo not given)	-10	-1	3	90	-5
O=S(=O)(Nc1ccc(Cl)cc1NS(=O)(=O)c1ccccc1)c1ccccc1	-7	-1	-40	99	17*
O=C(C[C@H]1CC[C@@H]2[C@H](COC[C@@H](O)CN2S(=O)(=O)c2ccc(Cl)cc2)O1)NCc1ccc(Cl)c(Cl)c1	-3	·	-27	·	·
CCN1c2ccccc2-c2nc3ccccc3n2C1c1ccncc1 (stereo not given)	-1	3	·	97	-4
C[C@H](CO)N1C[C@H](C)[C@H](CN(C)C(=O)c2ccncc2)OCCCC[C@H](C)Oc2ccc(NS(C)(=O)=O)cc2C1=O	0	·	-8	·	·
CCCNC(=O)Nc1ccc2c(c1)OC[C@@H](C)N(C(=O)C1CCCCC1)C[C@H](C)[C@@H](OC)CN(C)C2=O	-7	·	-4	·	·
O=C(Nc1cccnc1)c1cnn2c(C(F)F)cc(C3CC3)nc12	11	4	60*	93	-9
COC(=O)c1ccc(CSc2ccc3nnc(-c4ccc(F)cc4)n3n2)o1	·	0	-9	90	5
O=C1CN(S(=O)(=O)c2cccc(F)c2)C[C@@H]2[C@@H](c3ccc(-c4ccc(F)cc4)cc3)[C@@H](CO)N12	·	·	13	·	·
O=C(COC(=O)c1ccccn1)c1cccc(Br)c1	50*	0	20	99	3
COc1ccc(CC(N)c2csc(NC(=O)c3ccc(OC)cc3)n2)cc1 (stereo not given)	·	1	-15	95	-31
C[C@@H]1CN([C@@H](C)CO)C(=O)c2cc(NC(=O)Nc3cccc4ccccc34)ccc2O[C@@H](C)CCCCO[C@H]1CN(C)Cc1ccc2c(c1)OCO2	7	·	-19	·	·
OC(c1ccccc1)(c1ccccc1)C1CCN(CCCOc2cccc(OC(F)(F)F)c2)CC1	·	-1	160*	99	-2
